PubChem BioAssay (NCI)
About 83,000 compounds went through this panel and 20% of them were active in at least one assay; those are over-represented in the sample as a whole.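 Activity criterion: percent growth below 10, measured after cells in 96-well plates were exposed to a single compound concentration for 48 hours.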 Values without a mark were called inactive. Active and inactive are the calls of the source.

Legend:
Assay in all cases: NCI-60 one-dose screen, 48 h (100 = growth as untreated, 0 = no growth, -100 = all killed)
Conditions in all cases: 10 µM unless noted
SR leukemia = system: SR leukemia
RPMI-8226 leukemia = system: RPMI-8226 leukemia
OVCAR-8 ovarian = system: OVCAR-8 ovarian
OVCAR-5 ovarian = system: OVCAR-5 ovarian
OVCAR-4 ovarian = system: OVCAR-4 ovarian
SK-OV-3 ovarian = system: SK-OV-3 ovarian
IGROV1 ovarian = system: IGROV1 ovarian
OVCAR-3 ovarian = system: OVCAR-3 ovarian
HS 578T breast = system: HS 578T breast
NCI/ADR-RES ovarian = system: NCI/ADR-RES ovarian

Compound	growth (SR leukemia)	growth (RPMI-8226 leukemia)	growth (OVCAR-8 ovarian)	growth (OVCAR-5 ovarian)	growth (OVCAR-4 ovarian)	growth (SK-OV-3 ovarian)	growth (IGROV1 ovarian)	growth (OVCAR-3 ovarian)	growth (HS 578T breast)	growth (NCI/ADR-RES ovarian)
O=Nc1c(-c2c(O)[nH]c3ncccc23)[nH]c2ccccc12	32.8%	69.5%	79.6%	67.7%	66.7%	6.5% (active)	-25.3% (active)	69.3%	-9.72% (active)	71.8%
O=C(CN1C(=O)CCC1=O)Nc1ncc(Cc2ccc(F)cc2)s1	99.9%	105%	107%	97.3%	101%	110%	101%	103%	101%	100%
CCNc1nc(-c2ccc(Cl)c(OC)c2)c(-c2ccnc(NCCCNS(=O)(=O)c3ccc(Cl)cc3)n2)s1	43.4%	45.9%	51%	87.6%	83%	42.1%	56.1%	81.2%	64.3%	77.6%
C=C(C)[C@@H]1CC[C@]2(C(=O)N3CCN(C)CC3)CC[C@]3(C)[C@H](CC[C@@H]4[C@@]5(C)CC(=C/c6ccncc6)/C(=N/O)C(C)(C)[C@@H]5CC[C@]43C)[C@@H]12	3.4% (active)	46.7%	85.1%	86.7%	69.2%	98.7%	65.1%	75.2%	87.5%	78.8%
COc1ccc2c(c1)c(-c1noc(C(=O)c3cn(C)c4ccc(Br)cc34)n1)cn2C	80.5%	95.4%	96.1%	107%	108%	99.5%	89.2%	111%	94.6%	102%
CN(C)CCNC(=O)c1cccc(-c2cnc3ccc(-c4ccc5c(c4)OCO5)nn23)c1	-2.23% (active)	75.8%	88.6%	89.3%	67.2%	61.1%	30.6%	76.9%	80.1%	85.8%
CN(C)Cc1ccc(NC(=O)c2cncc(C#Cc3cnc(N)c4ncccc34)c2)cc1F	2.94% (active)	35.6%	-18% (active)	123%	-71.3% (active)	112%	100%	87.9%	87.3%	56.9%
CN(C)CCNc1nc2c3cc(Cl)ccc3nn2c2ccccc12	16.9%	50.8%	36.1%	65.7%	55.6%	57.4%	39.2%	57.8%	68.8%	36.5%
O=C1c2cccnc2C(=O)c2c1c(C(=O)NCCCN1CCCCC1)c1ccccn21	-15.3% (active)	-10.9% (active)	-13.3% (active)	-0.385% (active)	-88% (active)	-15.7% (active)	-43.4% (active)	-34.8% (active)	36.3%	-15.5% (active)
N#CCSc1nnc2n(Cc3ccccc3)c(=O)c3c4c(sc3n12)CCCC4	94.8%	-61.3% (active)	95.1%	92.2%	101%	107%	74.2%	98.5%	95.3%	91%
Nc1ncnc2c1N=C(c1ccc(Cl)cc1)CC(c1ccc3c(c1)OCO3)N2 (stereo not given)	77.3%	60.3%	91.7%	85.6%	98.6%	21%	46%	85.5%	93.8%	98.2%
COc1ccc(CC(C#N)c2cc3ccccc3[nH]2)cc1 (stereo not given)	96.1%	71.4%	90.8%	94.1%	95.4%	94.4%	94.7%	92%	90.8%	92.8%
OCCNCCCOc1ccc2ncnc(Nc3ccc(Oc4cccc(C(F)(F)F)c4)c(Cl)c3)c2c1	5.48% (active)	-12.1% (active)	32.1%	72.8%	5.48% (active)	13.7%	-35% (active)	3.15% (active)	34.2%	69.1%
